# pAkt inh = blocks phosphorylation of Akt. Neuro2A IGF-stimulated pAkt S473 HTRF, 20 min; hits give low values. activity change, % for hits at 50 µM. hit rate 0.32% among 360,000. AID 651550; in the data active means activity change below about -80%; inconclusive means mostly about -51% to -80%
#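 Single-point screen (50 µM final compound) in Neuro2A cells stimulated 20 min with 6 nM IGF at 37 deg C. After lysis, Ser473-phosphorylated Akt read by HTRF (ex 330 nm, em 615/665 nm) as the 665/615 ratio.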
# CtBP-E1A blk = CtBP/E1A binding inhibition | AlphaScreen GST-E1A/His-CtBP binding, 1536-well; hits give low values | activity change, % (concentration not given with the values) | hit rate 0.49% among 340,000 | AID 651724
#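 In 5 uL wells, 23 nL compound meets equimolar GST-E1A and His-CtBP (5X stock 125 nM each) for 2 h, 37 °C. Beads (5X, 50 ug/mL) then 1 h, 37 °C, dark.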
# Six1-Eya2 inh = Six1/Eya2 interaction inhibition. AlphaScreen GST-Six1/His-Eya2 binding, biochemical; hits give low values. activity change, % (test concentration not listed). hit rate 0.56% among 360,000
#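 GST-Six1 + His-Eya2 (5X stock: 250/500 nM); Tris pH 8.0, 300 mM NaCl, 0.05% BSA, 0.02% Tween 20; GSH donor/Ni acceptor beads; 1 h 37 °C dark; AlphaScreen readout.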
# CCT modulator = modulators of cytosolic chaperonin (CCT/TRiC) activity | purified chaperonin ATPase assay, HTRF ADP detection, 30 min | activity change, % (concentration not given with the values), hits read low | hit rate 0.3% among 360,000 | AID 651819; in the data active means activity change below about -30%
#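 We incubate TRiC, 40 or 20 nM final, with library compounds at 76 uM and 10 uM ATP for 30 min at 37 °C. ADP formed is detected with Transcreener HTRF reagents after 30 min at room temperature.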
# An asterisk follows results filed as active; i = inactive; ? = inconclusive; . = not tested or not shown. A selection: hits, their analogues and other compounds. The true share with any hit is near 1.3%. Unless noted, no stated cut-off is given here; in the data, active means activity change below about -65%; inconclusive means mostly about -30% to -63%; inactive means weaker than that. On the % scale 0 is the no-effect control and ±100 the full control effect.
SMILES,pAkt inh,CtBP-E1A blk,Six1-Eya2 inh,CCT modulator
Cc1cccc(NCCNc2cccc(C)c2)c1,-104%*,-21,-24,-1
CCCCCN(C(=O)CCC(=O)OCc1ccc(C(C)(C)C)cc1)c1c(N)n(CCCC)c(=O)[nH]c1=O,i,5,4,0
CCCCC(=O)NC(c1ccccc1)c1ccc2cccnc2c1O (stereo not given),i,?,-66*,-1
CCc1ccc(C(=O)NNC(=O)c2cccc(S(=O)(=O)N3CCN(C)CC3)c2)cc1,i,1,3,-2
S=c1[nH]nc(-c2ccccn2)n1/N=C/c1c(Cl)cccc1Cl,i,-1,-80*,-1
COc1ccc(C(=O)NC2CC2)cc1OC1CCN(Cc2ccccc2)CC1,i,-5,14,-4
Cc1cc(C)n2c(NC3CCCCC3)c(-c3ccccn3)nc2n1,i,?,-78*,-2
CCCCC(=O)NC(c1ccco1)c1cc(Cl)c2cccnc2c1O (stereo not given),i,.,?,-3
Cc1onc(-c2ccccc2)c1C(=O)Nc1cccc2nsnc12,-120%*,11,10,-1
COc1ccc(Br)cc1C(=O)N/N=C/c1cccnc1,i,3,5,0
O=C(N/N=C/C=C/c1ccco1)c1cnccn1,i,-10,-19,1
O=c1nccc(N/N=C/c2ccccc2O)[nH]1,i,-92*,-75*,0
O=C(O)c1ccccc1C(=O)OC1CCCC2CCCC21 (stereo not given),i,1,-4,-2
COc1ccccc1C(=O)N(C)c1nnc(-c2ccccc2)s1,i,10,3,-3
Cc1cccc(NC(=O)c2cc(C)nc3ccccc23)c1,i,-6,0,-39*
NC(Cc1cnc[nH]1)c1csc(Nc2ccc(C(F)(F)F)cn2)n1 (stereo not given),i,-92*,-90*,2
CCc1ccccc1N(CC(=O)N1CCCC1)S(C)(=O)=O,i,.,0,-1
O=[N+]([O-])c1ccccc1/C=N/N1CCN(Cc2ccccc2)CC1,i,-29,?,-5
CCN(CC)c1ccc(C(=O)Nc2cccc(F)c2)cc1,-115%*,7,-4,-1
O=C(NNC(=S)NC(=O)c1cccnc1)c1ccc(F)cc1,i,-3,-1,-1
CCc1c(C(=O)NC(C)C2CCCO2)csc1C (stereo not given),i,4,6,2
Cc1ccc(NC(=O)CSc2nc3ccc(Nc4nc(N5CCOCC5)nc(N5CCOCC5)n4)cc3s2)cc1,i,8,0,0
NC(=S)N/N=C/c1ccccc1,i,14,2,-3
COc1cccc(-n2nc3c(-n4ncc(C#N)c4N)nnc(C)c3c2C)c1,-123%*,10,-1,-3
CSS(=O)(=O)c1cccc2cccnc12,i,-70*,?,0
SMILES,pAkt inh,CtBP-E1A blk,Six1-Eya2 inh,CCT modulator
Cc1ccc(OCCCc2c(C)n[nH]c2C)cc1,i,5,1,-60*
CCCC(=O)NC(c1cccs1)c1cc([N+](=O)[O-])c2cccnc2c1O (stereo not given),i,-85*,-90*,-6
C=CCn1c(Sc2nnc(C)s2)nc2c1c(=O)[nH]c(=O)n2C,-124%*,-5,5,-3
Cc1cc(C)n(-c2ccc(C(=O)Nc3ccc(C)c(S(=O)(=O)N4CCOCC4)c3)cc2)n1,i,-76*,-73*,0
O=C(Nc1nnc(Cc2ccccc2)s1)c1cccs1,-82%*,5,-4,-12
Cc1ccc(NC(=O)OCCNC(=O)OC(C)C)cc1,i,-14,1,-1
CCC(=O)NC(c1ccco1)c1cc(Cl)c2cccnc2c1O (stereo not given),i,-90*,-80*,1
O=C(COC(=O)/C=C/c1ccc(Cl)cc1Cl)NCCC1=CCCCC1,i,-5,0,0
O=Cc1ccc2ccc3cccnc3c2n1,i,-93*,-69*,1
CCOc1cccc(/C=N/NC(=O)c2cc(C3CC3)[nH]n2)c1O,i,.,-86*,-1
COC(=O)Nc1nc(C)c(C(=O)N(C)C)s1,-127%*,1,1,-1

# Source: PubChem BioAssay (National Center for Advancing Translational Sciences (NCATS))
